# Bioassay records deposited in PubChem by National Center for Advancing Translational Sciences (NCATS).
# TRPML1 blocker: human mucolipin-1 channel inhibition | Q9GZU1 | TRPML1-inducible cells, Ca2+ dye fluorescence, FDSS; active compounds read low; inhibition of EC80 agonist-evoked calcium signal | activity change, negative = inhibition, % (test concentration not listed) | 0.02% of 390,000 active | AID 624415; in the data active means activity change below about -50%; inconclusive means between about -30% and that limit;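 further: stimulus is agonist 54-4 at its EC80 concentration; on the % scale 0 is the no-effect control and ±100 the full control effect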
# Target sequence (Q9GZU1 whole entry, looked up): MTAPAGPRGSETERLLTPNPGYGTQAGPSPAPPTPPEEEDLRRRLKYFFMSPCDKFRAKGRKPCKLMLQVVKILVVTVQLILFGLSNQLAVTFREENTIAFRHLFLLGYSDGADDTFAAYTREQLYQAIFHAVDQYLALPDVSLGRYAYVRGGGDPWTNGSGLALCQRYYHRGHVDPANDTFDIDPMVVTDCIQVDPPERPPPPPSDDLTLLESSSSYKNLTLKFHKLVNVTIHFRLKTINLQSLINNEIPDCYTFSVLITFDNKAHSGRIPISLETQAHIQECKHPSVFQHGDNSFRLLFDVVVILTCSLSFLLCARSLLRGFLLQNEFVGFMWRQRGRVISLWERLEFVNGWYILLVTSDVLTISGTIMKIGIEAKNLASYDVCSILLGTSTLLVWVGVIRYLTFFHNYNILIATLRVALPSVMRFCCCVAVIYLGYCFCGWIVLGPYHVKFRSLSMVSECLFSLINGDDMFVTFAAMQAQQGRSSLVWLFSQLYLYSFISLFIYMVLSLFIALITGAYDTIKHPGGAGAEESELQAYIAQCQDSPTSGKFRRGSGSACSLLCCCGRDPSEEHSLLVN
#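 Calcium fluorescence in TRPML1-DL cells induced overnight with Tet: a 110 s read after compound pin addition, then a 110 s antagonist read after challenge with 54-4 at 4 uM final (EC80).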
# TRPV1 potentiator: human TRPV1 potentiation. potentiation, % at 8.33 µM. 0.02% of 320,000 active. TRPV1-expressing cells, Fluo-8 calcium influx, capsaicin EC20 potentiation; in the data active means potentiation above about 80%; inconclusive means between about 30% and that limit; further: 0% is about no effect
#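 TRPV1-expressing cells were cultured overnight at 35.5C and loaded with Fluo-8 calcium dye for 40 to 90 min at room temperature. After a 10 s baseline, compound was added and calcium influx was read kinetically for 3 min (ex 480/em 520 nm).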
# TRPML1 ag: human mucolipin-1 channel agonism; Q9GZU1; activation, % (test concentration not listed); TRPML1-expressing cells, Ca2+ dye fluorescence, FDSS; AID 624414; 0.12% of 410,000 active; in the data active means activation above about 50%; inconclusive means mostly about 30% to 49%; further: 0% is about no effect
#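 TRPML1-DL cells, Tet-induced overnight (~16 h, 37 degrees C), loaded 45-90 min at room temperature with Ca8 no-wash calcium dye plus quencher. FDSS fluorescence: 10 s baseline, compound pin-transfer, 110 s agonist read, then EC80 54-4 (4uM final) and 110 s antagonist read.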
# TRPV1 ag: human TRPV1 agonism. Q8NER1. TRPV1-expressing cells, Fluo-8 calcium influx, agonist mode. activation, % at 8.33 µM. 0.19% of 320,000 active. AID 540275; in the data active means activation above about 80%; inconclusive means between about 30% and that limit; further: 0% is about no effect
#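 Fluo-8 calcium influx in TRPV1-expressing cells, kinetic read (ex 480/em 520 nm). Compound added and read 3 min for agonist activity, followed by capsaicin at EC20 final and 2 min further read for enhancement.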
# Starred values were filed as active, the others as inactive; ? = inconclusive; . = no result given. A selection: hits, their analogues and other compounds. The true share with any hit is near 0.27%.
SMILES,TRPML1 blocker,TRPV1 potentiator,TRPML1 ag,TRPV1 ag
CC(=O)Nc1ccc(/C=C/c2nc(-c3ccccc3O)n(-c3ccccc3)n2)cc1,8.7,.,1.0,.
COC(=O)c1ccc(OCC2c3cc(OC)c(OC)cc3CCN2C(=O)c2ccccc2F)cc1 (centres undefined),-5.1,.,1.6,.
O=C(NCCC1=CCCCC1)c1ccc([N+](=O)[O-])cc1,16.7,-20.4,2.0,88.9*
Cc1c2cnn(CC(=O)NCc3ccc(F)cc3)c(=O)c2c(C)n1Cc1cccc(Cl)c1,-3.7,.,-0.7,.
COc1ccc(NC(=O)N2CCCC2)cc1OC,-9.8,9.5,-0.2,-3.0
CC(C)CCN1C(=O)c2cccc3c(N)ccc(c23)C1=O,-12.2,.,88.6*,.
CC(C)OC(=O)N(C)C[C@H]1OCc2cn(nn2)CCCC(=O)N([C@H](C)CO)C[C@@H]1C,-3.6,.,-0.4,.
C=C(C)Cn1c(=O)c2c(nc3n2CCN3c2ccc(CC)cc2)n(C)c1=O,-4.0,.,0.0,.
COc1ccccc1CNS(=O)(=O)c1ccc(N2CCCCS2(=O)=O)cc1,-0.2,.,-0.3,.
CSCc1ccc(C(=O)N2CCCC(Nc3ccc(F)cc3)C2)o1 (centres undefined),9.0,0.7,-0.5,84.0*
COc1cc(Cl)c(C)cc1NC(=O)Cc1cccs1,1.8,?,-0.1,16.6
COc1ccc(Cn2nc(-c3ccccc3)c(N3CCCCC3)cc2=O)cc1,1.4,14.2,1.4,85.0*
COc1cc(CNC(=O)CCCC/C=C/C(C)C)ccc1O,-20.8,-2.4,1.3,103.3*
Cc1cccc(N2CCN(C(=O)NC3CCCCC3)CC2C)c1 (centres undefined),-3.4,-6.6,0.3,93.3*
COCCNC(=O)c1c[nH]c2ccc(S(=O)(=O)N3CCOCC3)cc2c1=O,-3.0,11.5,-0.3,-2.0
CCCOc1cc(N(CC)CC)ccc1/C=C(/C#N)c1nc2ccc(C)cc2[nH]1,31.5,-9.6,?,?
COc1ccc(CCNC(=S)NCc2ccc(Cl)c(Cl)c2)cc1OC,17.1,-1.3,1.1,81.4*
CCCCc1nc(N2CCN(C(=O)c3ccco3)CC2)c(C#N)c2c1CCCC2,47.8,-26.7,0.6,86.4*
CN(C)c1ccc(/C=C/c2nc3ccccc3c(=O)n2-c2ccc(C(=O)O)cc2)cc1,19.0,-14.4,64.2*,?
Cc1cccc(N2C(=O)c3cccc4c(N(C)CCO)ccc(c34)C2=O)c1,-1.4,0.2,76.6*,1.1
COc1ccc(N=Nc2nc3ccc(Br)cc3n2C)cc1,-6.0,-10.8,53.6*,1.1
O=C(NC(=S)Nc1cccc2cc(O)ccc12)c1ccco1,-59.2*,0.5,2.1,16.0
Cc1ccc(NC(=O)C2CCN(S(=O)(=O)c3ccc(Cl)c(C(F)(F)F)c3)CC2)nc1,-8.0,-20.9,69.0*,23.9
N#C/C(=C/c1ccc(N2CCCCC2)o1)C(=O)Nc1ccc(Cl)cc1,-11.4,10.2,60.8*,?
COc1ccc(CC(=O)NCCCc2ccccc2)cc1OC,2.3,-21.8,2.0,105.2*
SMILES,TRPML1 blocker,TRPV1 potentiator,TRPML1 ag,TRPV1 ag
O=C(CN1CCCCC1)Nc1nc(-c2ccc(F)c(F)c2)cs1,1.6,-2.8,0.1,-1.1
CC(C)(C)c1ccc(NC(=O)c2ccsc2)cc1,3.0,6.0,0.2,83.1*
CCOc1ccc(S(=O)(=O)N2CCC(n3c(C)nc4cccnc43)CC2)cc1,-11.1,.,1.7,.
COc1ccc(CC(=O)Nc2cccc3ccccc23)cc1OC,2.7,-7.3,-0.6,89.0*
COc1ccc(CCNc2nc(-c3cccnc3)nc3ccccc23)cc1OC,-8.7,-18.9,0.4,86.0*
Cc1ccc(NC(=S)NC(=O)c2ccc(-c3ccc(Cl)cc3)o2)c(O)c1,-5.4,-2.3,-0.5,0.2
CCN(CC)c1ccc(/C=C/c2ccnc3ccccc23)cc1,.,.,54.4*,.
CN(C)c1ccc(N=Nc2ccc(/C=C/c3ccnc4ccccc34)cc2)cc1,.,.,124.1*,.
O=C(Nc1cccnc1)c1ccc(N2CCOCC2)c([N+](=O)[O-])c1,-13.4,-23.2,0.3,?
Cc1ccc(CNC(=O)c2cccc3c2C(=O)c2ccc(N4CCCCC4)cc2S3(=O)=O)cc1,-7.5,0.5,50.4*,14.3
Cc1ccc(CN2CCC(CNC(=O)c3cnn(-c4ccccc4)c3C3CCN(C(=O)OC(C)(C)C)CC3)CC2)cc1,3.9,.,-0.2,.
O=C(Nc1ccc(Nc2ccccc2)cc1)c1ccc(Cl)cc1,9.3,.,-1.1,.
O=C(Nc1ccc2c3c(cccc13)CC2)c1ccc(Br)o1,16.3,-6.9,-1.0,84.9*
CCc1ccc(NC(=O)c2ccc(S(=O)(=O)NCc3cccnc3)cc2)cc1,-4.2,-31.1,1.1,87.2*
CCN(CC)C(=O)c1sc2c(c1C)c(=O)n(Cc1ccccc1)c(=O)n2Cc1c(C)cc(C)cc1C,61.9,.,1.3,.
CC1(C(=O)Nc2cnc3ccccc3c2)CCN1Cc1ccc(-c2ccccc2)o1 (centres undefined),.,.,-0.3,.
Cc1ccccc1NC(=O)Nc1ccc(C(F)(F)F)cc1,-8.9,-3.4,2.2,?
CN(C)c1ccc(/C=C/C(=O)c2cccc(Br)c2)cc1,-2.3,2.4,-0.5,87.1*
COc1ccc(OC)c(NC(=O)C(Sc2ccccc2)c2ccccc2)c1 (centres undefined),-51.5*,-6.0,2.7,-1.2
COc1cccc(N2CCN(c3ncnc4c3c(-c3ccccc3)cn4-c3ccc(F)cc3)CC2)c1,6.8,.,2.8,.
Cc1cc(C)c(S(=O)(=O)NCCc2csc3nc(-c4ccc(Cl)cc4)nn23)c(C)c1,-9.6,.,1.0,.
COc1cc(Cl)c(C)cc1NC(=O)Cc1ccc(OC)c(OC)c1,4.5,-24.3,2.5,89.2*
Cc1ccc(S(=O)(=O)N2C[C@H]3C(=O)C[C@@H](c4ccccc4)N(S(=O)(=O)c4cccc(C)c4)[C@H]3C[C@H]2c2ccccc2)cc1,-22.4,.,3.4,.
Nc1ccc(-c2c3ccc(=O)cc-3oc3cc(O)ccc23)cc1C(=O)O,-10.5,-21.3,65.2*,93.3*
O=C(NCCc1ccc(Cl)cc1)c1cc2ccccn2n1,1.7,-28.9,0.3,87.1*
O=C(CSc1ccc(Br)cc1)N1CCOCC1,4.2,-31.0,0.2,80.0*
Cc1cccc(C(=O)Nc2nnc(SCC(=O)NC3CC3)s2)c1,-52.3*,12.9,0.5,-0.4
Cc1ccc(C)c(CNC(=O)C2CCN(c3nc4ccccc4nc3C(F)(F)F)CC2)c1,16.9,.,-0.4,.
CC(=O)Nc1cccc(C(=O)/C=C/c2ccc(N(C)C)cc2)c1,?,-12.4,71.9*,80.3*
